Assay results reported in PubChem BioAssay.
The source made the active and inactive calls.

Key:
[1] = molecular target: NADPH oxidase 4 (Homo sapiens) (UniProt Q9NPH5); assay: NOX4-dependent H2O2 signal modulators, primary screen, NOX inhibitor project, cell-based, HEK293-NOX4, tetracycline-induced, Amplex Red fluorescence (AID 1160); settings: 45 min, higher = more signal, called active from +8 up or from −8 down
[2] = molecular target: NADPH oxidase 5 (Homo sapiens) (UniProt Q96PH1); assay: NOX5-dependent H2O2 signal modulators, primary screen, NOX inhibitor project, cell-based, HEK293-NOX5, Amplex Red fluorescence (AID 1161); settings: HEK293-NOX5, ionomycin, 45 min, higher = more signal
Chain of NADPH oxidase 5 (Homo sapiens) (Q96PH1 whole entry, looked up): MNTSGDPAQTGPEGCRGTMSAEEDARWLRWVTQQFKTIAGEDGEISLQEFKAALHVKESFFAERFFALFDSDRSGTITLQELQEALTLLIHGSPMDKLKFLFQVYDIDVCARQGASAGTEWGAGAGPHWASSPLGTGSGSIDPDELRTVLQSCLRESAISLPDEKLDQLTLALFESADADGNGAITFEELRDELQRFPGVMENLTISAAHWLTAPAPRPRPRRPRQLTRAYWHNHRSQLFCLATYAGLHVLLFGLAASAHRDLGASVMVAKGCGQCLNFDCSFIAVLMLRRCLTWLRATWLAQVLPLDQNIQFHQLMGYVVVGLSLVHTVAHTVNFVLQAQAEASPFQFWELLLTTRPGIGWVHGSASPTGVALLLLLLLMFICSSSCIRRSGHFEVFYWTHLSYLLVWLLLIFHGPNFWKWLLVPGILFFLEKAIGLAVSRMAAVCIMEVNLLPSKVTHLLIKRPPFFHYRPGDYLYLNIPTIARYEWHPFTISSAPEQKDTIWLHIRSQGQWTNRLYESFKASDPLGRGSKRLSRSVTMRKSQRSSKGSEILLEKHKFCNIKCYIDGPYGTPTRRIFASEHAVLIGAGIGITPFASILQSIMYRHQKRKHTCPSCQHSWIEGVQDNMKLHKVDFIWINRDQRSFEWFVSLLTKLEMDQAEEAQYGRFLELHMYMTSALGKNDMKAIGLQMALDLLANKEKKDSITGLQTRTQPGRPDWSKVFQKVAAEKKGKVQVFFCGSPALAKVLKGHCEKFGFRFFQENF

[3] = A549 cell viability effects, profiling panel, calcein-AM fluorescence, 48 h, basal (AID 1162); settings: higher = more signal; also: test concentration not given here
[4] = adipocyte viability effects, profiling panel, cell-based, 3T3-L1 adipocytes, calcein-AM fluorescence, 48 h, basal (AID 1163); settings: 3T3-L1 adipocytes viability, higher = more signal; also: test concentration not given here
[5] = HepG2 cell viability effects, profiling panel, calcein-AM fluorescence, 48 h, basal (AID 1164); settings: higher = more signal; also: test concentration not given here
[6] = MM1S cell viability effects, profiling panel, calcein-AM fluorescence, 48 h, basal (AID 1165); settings: higher = more signal;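 also: viability of MM1S multiple myeloma cells under basal unstimulated conditions; test concentration not given here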
[7] = basal RPMI8226 viability, no added stimulus, profiling panel, cell-based, calcein-AM fluorescence, 48 h, PK04 Diversity Set (AID 1166); settings: RPMI8226 myeloma viability, higher = more signal;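 also: cells grown under basal conditions without added stimulus; test concentration not given here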
[8] = basal HepG2 mitochondrial membrane potential changes, profiling panel, cell-based, JC-1 fluorescence, 24 h, 100 nL compound (AID 1167); settings: higher = more signal; also: test concentration not given here
[9] = basal 3T3-L1 adipocyte mitochondrial potential changes, profiling panel, cell-based, JC-1 fluorescence, 3T3-L1 adipocytes, 24 h, 100 nL compound (AID 1168); settings: JC-1 mitochondrial fluorescence, higher = more signal, called active from +8 up or from −8 down; also: test concentration not given here
[10] = basal RPMI8226 mitochondrial membrane potential changes, profiling panel, cell-based, JC-1 fluorescence, 24 h, 100 nL compound (AID 1169); settings: RPMI8226 myeloma, JC-1 mitochondrial potential fluorescence, higher = more signal; also: test concentration not given here
[11] = basal MM1S mitochondrial membrane potential changes, profiling panel, cell-based, JC-1 fluorescence, 24 h, 100 nL compound (AID 1170); settings: higher = more signal; also: test concentration not given here
[12] = A549 lung cancer cell viability effects, profiling panel, resazurin fluorescence, 24 h, PK04 Diversity Set (AID 1171); settings: higher = more signal, called active from +8 up or from −8 down; also: test concentration not given here
[13] = HepG2 liver cancer cell viability effects, profiling panel, resazurin fluorescence, 24 h, PK04 Diversity Set (AID 1172); settings: higher = more signal; also: test concentration not given here
[14] = basal S. cerevisiae growth modulation, no modifier, primary screen, OD600, strain BY4716, 24 h, basal condition (AID 1173); settings: OD600, 24 h, higher = more signal, called active from +8 up or from −8 down
[15] = MM1S myeloma cell viability, profiling panel, resazurin fluorescence, basal, 24 h, PK04 Diversity Set (AID 1174); settings: higher = more signal, called active from +8 up or from −8 down;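 also: MM1S multiple myeloma cell line; test concentration not given here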
[16] = molecular target: Dihydroorotate dehydrogenase (quinone), mitochondrial (Plasmodium falciparum (isolate 3D7)) (UniProt Q08210); assay: PfDHODH enzyme inhibitors, primary screen, biochemical, C-terminal His tag, absorbance 600 nm (AID 1175); settings: DCIP absorbance 600 nm, higher = more signal, called active from +8 up or from −8 down;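 also: recombinant parasite enzyme with a five histidine tag at its C terminus; test concentration not given here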
Chain of Dihydroorotate dehydrogenase (quinone), mitochondrial (Plasmodium falciparum (isolate 3D7)) (Q08210 whole entry, looked up): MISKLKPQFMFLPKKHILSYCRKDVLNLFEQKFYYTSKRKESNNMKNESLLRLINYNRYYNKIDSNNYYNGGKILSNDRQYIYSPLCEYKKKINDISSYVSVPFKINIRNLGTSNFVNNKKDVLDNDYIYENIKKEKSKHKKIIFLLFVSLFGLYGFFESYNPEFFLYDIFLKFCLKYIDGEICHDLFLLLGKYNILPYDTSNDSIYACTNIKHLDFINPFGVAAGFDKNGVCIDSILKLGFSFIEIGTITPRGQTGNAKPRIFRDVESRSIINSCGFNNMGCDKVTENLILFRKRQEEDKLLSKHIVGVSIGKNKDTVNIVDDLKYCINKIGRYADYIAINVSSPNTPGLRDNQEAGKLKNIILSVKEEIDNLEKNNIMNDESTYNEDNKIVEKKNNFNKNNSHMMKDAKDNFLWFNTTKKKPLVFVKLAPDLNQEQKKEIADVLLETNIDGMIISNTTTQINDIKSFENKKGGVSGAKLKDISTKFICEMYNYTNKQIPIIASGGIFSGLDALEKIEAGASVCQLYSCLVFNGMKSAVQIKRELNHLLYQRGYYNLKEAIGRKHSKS

[17] = S. cerevisiae RM11-1a growth modifiers, primary screen, strain RM11-1a, OD600, basal, 24 h (AID 1177); settings: OD600, 24 h, higher = more signal, called active from +8 up or from −8 down;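 also: cultures grown under basal conditions with no added stressor; test concentration not given here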
[18] = E. coli acrAB mutant growth effects, primary screen, E. coli filamentation inducers, strain DRC39, OD650, 24 h (AID 1178); settings: higher = more signal, called active from +8 up or from −8 down;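 also: growth measured as culture turbidity by optical density at 650 nm; test concentration not given here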
[19] = E. coli acrAB mutant growth effects, primary screen, E. coli filamentation inducers, strain DRC39, OD650, 48 h (AID 1179);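 also: screen aims at cell division blockers that make cells filament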; settings: E. coli DRC39 delta-acrAB growth, higher = more signal, called active from +8 up or from −8 down
[20] = RPMI8226 myeloma cell viability, profiling panel, resazurin fluorescence, basal, 24 h, PK04 Diversity Set (AID 1180); settings: higher = more signal;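 also: RPMI8826 multiple myeloma cell line at 5000 cells per well; test concentration not given here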

Chain of NADPH oxidase 4 (Homo sapiens) (Q9NPH5 whole entry, looked up): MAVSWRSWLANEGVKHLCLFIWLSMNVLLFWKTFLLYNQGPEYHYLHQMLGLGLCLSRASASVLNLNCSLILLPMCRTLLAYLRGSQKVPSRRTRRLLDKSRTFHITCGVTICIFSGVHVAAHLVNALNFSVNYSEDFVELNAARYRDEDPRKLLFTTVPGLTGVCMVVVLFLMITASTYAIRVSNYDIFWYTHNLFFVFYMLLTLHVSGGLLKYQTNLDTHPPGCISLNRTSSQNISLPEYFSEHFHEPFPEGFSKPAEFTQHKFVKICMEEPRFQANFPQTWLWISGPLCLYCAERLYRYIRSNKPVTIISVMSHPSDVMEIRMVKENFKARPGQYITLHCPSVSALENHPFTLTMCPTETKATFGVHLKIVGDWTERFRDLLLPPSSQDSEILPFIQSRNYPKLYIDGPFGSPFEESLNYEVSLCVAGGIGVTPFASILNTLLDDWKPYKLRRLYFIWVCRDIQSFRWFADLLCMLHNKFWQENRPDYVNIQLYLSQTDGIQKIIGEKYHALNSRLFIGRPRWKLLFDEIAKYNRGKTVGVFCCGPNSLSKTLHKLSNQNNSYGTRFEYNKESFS

Row | Structure (SMILES) | z-score [1] | z-score [2] | z-score [3] | z-score [4] | z-score [5] | z-score [6] | z-score [7] | z-score [8] | z-score [9] | z-score [10] | z-score [11] | z-score [12] | z-score [13] | z-score [14] | z-score [15] | composite z-score [16] | z-score [17] | z-score [18] | z-score [19] | z-score [20]
1 | COc1ccc([Si](C)(C)[C@H]2[C@H](CC(=O)N(CCO)Cc3ccccc3)O[C@@]3(C(=O)N(Cc4ccc(N5CCOC5=O)cc4)c4ccccc43)[C@@H]2C)cc1 | -0.23 (inactive) | 1.34 | -0.832 | 1.17 | -0.721 | -0.931 | 0.17 | 1.51 | 0.647 (inactive) | -1.19 | 0.188 | -1.36 (inactive) | -0.292 | -0.693 (inactive) | -1.98 (inactive) | 0.374 (inactive) | 2.73 (inactive) | 1.42 (inactive) | 1.29 (inactive) | -2.8
2 | CC(C)C[C@@H]1NC(=O)[C@@]23C(=O)N[C@@H](Cc4ccccc4)C2[C@H](C)[C@@]2(C)O[C@H]2C3/C=C/C/C=C\CNC(=O)[C@H](Cc2ccccc2)NC1=O (stereo not given in full) | 0.692 (inactive) | -3.15 | 0.823 | 1.14 | 0.331 | 0.0263 | -0.928 | 1.42 | 0.868 (inactive) | -0.0886 | 0.851 | 0.703 (inactive) | 0.182 | -2.28 (inactive) | -0.295 (inactive) | 0.113 (inactive) | -0.748 (inactive) | 2.7 (inactive) | 1.22 (inactive) | 0.468
3 | CCN(CC)c1ccc(N2CC=CC34O[C@@H]5C=CCOC(=O)[C@@H]5[C@H]3C(=O)N(C(C)CO)[C@@H]4C2=O)cc1 (stereo not given in full) | 0.197 (inactive) | 0.871 | 0.271 | 0.754 | 0.0598 | 1.15 | -0.262 | 0.469 | 0.382 (inactive) | -0.809 | 0.907 | 0.924 (inactive) | 0.878 | -0.746 (inactive) | 1.3 (inactive) | -0.393 (inactive) | -0.0464 (inactive) | 1.7 (inactive) | 1.31 (inactive) | 0.587
4 | COc1ccc([Si](C)(C)[C@H]2[C@H](CC(=O)N(CCO)Cc3ccccc3)O[C@@]3(C(=O)N(Cc4ccc(N5CCC5=O)cc4)c4ccccc43)[C@@H]2C)cc1 | 1.25 (inactive) | 2.96 | -0.0126 | 0.816 | -0.861 | -1.22 | -3.56 | 0.197 | 1.44 (inactive) | -0.995 | 0.233 | -1.1 (inactive) | 0.0408 | -0.344 (inactive) | -1.3 (inactive) | -0.983 (inactive) | 1.73 (inactive) | 1.61 (inactive) | 1.46 (inactive) | -1.97
5 | Cc1ccc(N2C(=O)c3ccccc3[C@](C)(C(=O)NC3CC3)[C@@H]2c2ccc(CO)cc2)nc1 | 0.504 (inactive) | 0.398 | 0.434 | 0.995 | 0.0786 | 0.47 | 0.442 | 0.587 | -0.73 (inactive) | 0.36 | 0.259 | 1.1 (inactive) | 0.403 | -1.76 (inactive) | 1.55 (inactive) | 0.0264 (inactive) | -0.224 (inactive) | 0.256 (inactive) | 0.143 (inactive) | 1.51
6 | [N-]=[N+]=NCc1ccccc1C[C@@]1(C(=O)NCc2ccccc2)N=C(c2ccc(OCCCO)cc2)O[C@@H]1c1ccccc1 | 0.964 (inactive) | 0.0832 | -2.22 | 0.904 | -1.34 | -2.85 | -3.02 | 0.634 | 0.187 (inactive) | -0.876 | -0.758 | 0.507 (inactive) | 1.72 | 1.47 (inactive) | -0.544 (inactive) | -0.112 (inactive) | 0.971 (inactive) | 1.61 (inactive) | 0.407 (inactive) | -0.732
7 | COCCCNC(=O)[C@@]1(C)c2ccccc2C(=O)N(Cc2cc(F)cc(C(F)(F)F)c2)[C@H]1c1ccc(CO)cc1 | -1.4 (inactive) | 0.42 | -0.0292 | 0.604 | -0.176 | 0.534 | -0.0765 | 1.32 | 0.0832 (inactive) | -0.69 | 0.659 | 0.914 (inactive) | -0.0724 | 0.416 (inactive) | 1.09 (inactive) | 0.408 (inactive) | 1.35 (inactive) | 1.04 (inactive) | 0.359 (inactive) | 1.31
8 | CC(C)CNC(=O)[C@@H]1c2ccccc2C(=O)N(Cc2ccc(OC(F)(F)F)cc2)[C@H]1c1ccc(CO)cc1 | 0.925 (inactive) | 1.57 | 2.26 | 0.18 | 0.442 | -0.201 | 0.351 | 2.64 | 1.08 (inactive) | 0.417 | -0.881 | 1.31 (inactive) | 0.867 | -1.78 (inactive) | 1.33 (inactive) | -0.876 (inactive) | -2.73 (inactive) | 1.38 (inactive) | 1.5 (inactive) | 1.13
9 | C=CC[C@]1(C(=O)N2CCCCC2)COC(c2ccc(OCCCO)cc2)=N1 | -0.256 (inactive) | -3.57 | -1.48 | 1.98 | -2.29 | -3.6 | -2.3 | -0.223 | 0.322 (inactive) | -0.749 | -0.435 | -0.585 (inactive) | 1.55 | -6.59 (inactive) | -0.863 (inactive) | -0.0606 (inactive) | 0.474 (inactive) | 2.98 (inactive) | 0.693 (inactive) | 0.909
10 | O=C1c2ccccc2[C@@]2(Cc3ccccc3N(CC(F)(F)F)C2=O)[C@H](c2ccc(CO)cc2)N1Cc1ccccc1C(F)(F)F | 0.396 (inactive) | 1.09 | 1.73 | 0.559 | -0.167 | 0.733 | -1.08 | 0.288 | 1.05 (inactive) | 0.753 | 0.197 | -0.203 (inactive) | 0.528 | -0.829 (inactive) | 1.02 (inactive) | -3.56 (inactive) | -0.49 (inactive) | -0.136 (inactive) | -0.344 (inactive) | 1.05
11 | CC(C)[C@@H](C(=O)O)n1cc(-c2ccccn2)nn1 | 0.242 (inactive) | -0.24 | -0.137 | 1.05 | 0.106 | -0.0169 | 0.516 | 0.422 | 0.592 (inactive) | -0.276 | 0.414 | 0.756 (inactive) | 0.735 | -1.37 (inactive) | 1.11 (inactive) | -0.206 (inactive) | -0.52 (inactive) | 1.87 (inactive) | 1.17 (inactive) | 0.386
12 | COc1ccc([Si](C)(C)[C@@H]2[C@@H](CC(=O)N3CCC[C@H]3CO)O[C@]3(C(=O)N(Cc4ccc(N5CCC5=O)cc4)c4ccccc43)[C@H]2C)cc1 | 1.58 (inactive) | 4.86 | -0.639 | 0.592 | -3.27 | -2.7 | -4.39 | -1.56 | 1.28 (inactive) | -1.18 | -1.66 | -1.99 (inactive) | -1.43 | -1.17 (inactive) | -2.01 (inactive) | -2.42 (inactive) | 0.613 (inactive) | 1.34 (inactive) | 1.2 (inactive) | -5.16
13 | CCOC(=O)C[C@H]1[C@H](OC(=O)c2cc3ccccc3oc2=O)[C@@H](NC(=O)c2ccccc2)c2cc(OCCCO)ccc2N1C(=O)Cc1ccc(OC)cc1 | 0.106 (inactive) | 0.874 | -0.0571 | 2.5 | -0.382 | 0.497 | -1.86 | 1.66 | 0.965 (inactive) | -0.295 | 1.13 | -0.53 (inactive) | -0.259 | -1.99 (inactive) | 0.757 (inactive) | -2.68 (inactive) | -0.859 (inactive) | 3.23 (inactive) | 1.78 (inactive) | 0.625
14 | C=C1C=C(Br)C2(OCCCO2)[C@H]2OC12 (stereo not given in full) | 0.0158 (inactive) | 0.705 | -1.53 | -0.191 | 0.817 | 0.174 | -0.0566 | 0.533 | -0.696 (inactive) | 0.305 | -0.443 | -0.54 (inactive) | -0.92 | -0.353 (inactive) | -2.94 (inactive) | -0.99 (inactive) | 0.307 (inactive) | 0.846 (inactive) | 0.781 (inactive) | -0.846
15 | COc1c(C)cc(-c2cc3c(c(CCc4ccccc4)n2)[Si](C(C)C)(C(C)C)OC3)cc1C | 0.907 (inactive) | -0.11 | 0.483 | 1.27 | -0.277 | -1.5 | 0.0965 | -2.26e-05 | 0.334 (inactive) | 0.667 | 0.168 | 1.38 (inactive) | 1.64 | -0.966 (inactive) | 1.93 (inactive) | -0.545 (inactive) | -1.43 (inactive) | 1.75 (inactive) | 1.08 (inactive) | 1.37
16 | COc1ccc(/C=C/C(=O)c2cccc(OCC(=O)OC(C)(C)C)c2)cc1 | 0.197 (inactive) | -3.7 | 0.764 | 0.934 | 0.158 | -2.97 | -2.67 | 0.528 | 0.342 (inactive) | -0.702 | 0.656 | 1.26 (inactive) | 0.163 | -1.39 (inactive) | 1.11 (inactive) | 0.131 (inactive) | -0.428 (inactive) | 0.4 (inactive) | 0.0785 (inactive) | 1.76
